Active and inactive are the calls of the source. The rule behind the calls is not given here.
assay: hESC survival regulators, cell-based (AID 493140); conditions: human embryonic stem cell survival screen; active compounds read high;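 note: cells exposed to compounds for four days before counting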

Row | SMILES | survival
1 | CC(C)CC(=O)NC(C(=O)N[C@H](C(=O)NC(CC(C)C)[C@@H](O)CC(=O)N[C@@H](C)C(=O)NC(CC(C)C)[C@@H](O)CC(=O)O)C(C)C)C(C)C (stereo not given in full) | 5.42 (inactive)
2 | CC[C@@H]1OC(=O)[C@H](C)[C@H](O[C@H]2C[C@@](C)(OC)[C@@H](O)[C@H](C)O2)[C@@H](C)[C@@H](O[C@@H]2O[C@H](C)C[C@H](N(C)C)[C@H]2O)C(C)(O)C[C@@H](C)[C@@H]2NC(COCCOC)OC([C@H]2C)[C@]1(C)O (stereo not given in full) | 4.33 (inactive)
3 | CN(C)CC/C=C1/c2ccccc2CSc2ccccc21 | 3.75 (inactive)
4 | C[C@H]1[C@H](C)CC[C@]2(C(=O)O)CC[C@]3(C)C(=CCC4[C@@]5(C)CC[C@H](O)C(C)(C)[C@@H]5CC[C@]43C)[C@H]12 (stereo not given in full) | 11.2 (inactive)
5 | O=C1O[C@H](C(O)CO)[C@H](O)C1O (stereo not given in full) | 4.42 (inactive)
6 | C1CCN2C[C@H]3C[C@@H](CN4CCCC[C@@H]34)[C@H]2C1 | 10 (inactive)
7 | CS(=O)(=O)c1ccc(-c2nc(-c3ccc(F)cc3)c(-c3ccncc3)[nH]2)cc1 | 113 (inactive)
8 | Cc1c(C)c2c(c(C)c1O)CC[C@](C)(CCC[C@@H](C)CCC[C@@H](C)CCCC(C)C)O2 | 5.83 (inactive)
9 | Nc1nc2ncc(CNc3ccc(C(=O)N[C@H](CCC(=O)O)C(=O)O)cc3)nc2c(=O)[nH]1 | 11.4 (inactive)
10 | CC(C)(CO)[C@H](O)C(=O)NCCC(=O)O | 19.5 (inactive)
11 | COC1CC(O[C@@H]2[C@H](C)[C@H](OC3OC(C)CC(N(C)C)C3OC(C)=O)[C@H](C)CC3(CO3)C(=O)[C@@H](C)C(OC(C)=O)[C@H](C)[C@H](C)OC(=O)[C@@H]2C)OC(C)C1OC(C)=O (stereo not given in full) | 27.8 (inactive)
12 | Cc1cc2ncc(-c3ccccc3)nc2cc1C | 100 (inactive)
13 | CC(C)(O/N=C(/C(=O)N[C@@H]1C(=O)N2C(C(=O)[O-])=C(C[n+]3ccccc3)CS[C@H]12)c1csc(N)n1)C(=O)O | 5.92 (inactive)
14 | C=C1CC[C@@H](O)C/C1=C/C=C1\CCC[C@]2(C)[C@@H]([C@H](C)CCCC(C)C)CC[C@@H]12 | 15.8 (inactive)
15 | CC(=O)NC(CC(=O)O)C(=O)O (stereo not given) | 11.8 (inactive)
16 | CCOC(=O)Oc1c(OC)cc(C(=O)OC2CC3CN4CCc5c([nH]c6cc(OC)ccc56)C4CC3C(C(=O)OC)C2OC)cc1OC (stereo not given) | 6.25 (inactive)
17 | O=c1[nH]c(=O)n([C@H]2CC(O)[C@@H](CO)O2)cc1I (stereo not given in full) | 6.25 (inactive)
18 | COC(=O)C1=CO[C@@H](C)[C@@H]2CN3CCc4c([nH]c5ccccc45)C3C[C@H]12 (stereo not given in full) | 5.92 (inactive)

Row | SMILES | survival
19 | CC[C@H]1CN2CCc3cc(OC)c(OC)cc3[C@@H]2C[C@@H]1CC1NCCc2cc(OC)c(OC)cc21 (stereo not given in full) | 0.25 (inactive)
20 | CC1Cc2ccccc2N1NC(=O)c1ccc(Cl)c(S(N)=O)c1 (stereo not given) | 17.1 (inactive)
21 | CN1CCC23c4ccccc4NC1C21CCN(C)C3Nc2ccccc21 | 4.92 (inactive)
22 | C=CC1=C(C(=O)O)N2C(=O)[C@@H](NC(=O)/C(=N/OCC(=O)O)c3csc(N)n3)[C@H]2SC1 (stereo in doubt) | 5.58 (inactive)
23 | CCOC(=O)[C@@H](CCc1ccccc1)NC(C)C(=O)N1CCC[C@@H]1C(=O)O (stereo not given in full) | 25.8 (inactive)
24 | Nc1c2ccccc2nc2c(O)cccc12 | 5.5 (inactive)
25 | CN1[C@@H]2CC[C@H]1CC(OC(=O)[C@@H](CO)c1ccccc1)C2 (stereo not given in full) | 13.1 (inactive)
26 | O=C(N[C@H](CO)[C@@H](O)c1ccc([N+](=O)[O-])cc1)C(Cl)Cl | 26.4 (inactive)
27 | NCC1OC(COC[C@@H]2C(O)[C@H](OC3C(O)C(N)CC(N)C3OC3OC(CN)C(O)C(O)C3N)O[C@@H]2CO)C(N)C(O)C1O (stereo not given in full) | 12.3 (inactive)
28 | CC(=O)O[C@H]1C(=O)[C@@]2(C)[C@H](O)C[C@@H]3OC[C@]3(OC(C)=O)[C@@H]2[C@@H](OC(=O)c2ccccc2)[C@@]2(O)C[C@@H](OC(=O)[C@@H](O)[C@H](NC(=O)c3ccccc3)c3ccccc3)C(C)=C1C2(C)C | 5 (inactive)
29 | C=C1CC[C@@H](O)C/C1=C/C=C1\CCC[C@]2(C)[C@@H]([C@H](C)/C=C/[C@@H](C)C(C)C)CC[C@@H]12 | 8.25 (inactive)
30 | CN=C(NC#N)NCCSCC1N=CN=C1C (stereo not given) | 16.7 (inactive)
31 | COc1cc(OC)c2c(c1Cl)O[C@]1(C2=O)C(OC)CC(=O)C[C@H]1C (stereo not given in full) | 13.2 (inactive)
32 | CC[C@H]1OC(=O)[C@H](C)[C@@H](O[C@H]2C[C@@](C)(OC)[C@@H](O)[C@H](C)O2)[C@H](C)[C@@H](O[C@H]2O[C@H](C)C[C@H](N(C)C)[C@H]2O)[C@](C)(O)C[C@@H](C)C(=O)[C@H](C)[C@@H](O)[C@]1(C)O | 35.4 (inactive)
33 | CC(=O)NC1[C@@H](O)OC(CO)[C@@H](O)[C@H]1O[C@H](C)C(=O)O (stereo not given in full) | 11.5 (inactive)
34 | C[C@]12CCC(=O)C[C@H]1CC(=O)[C@@H]1[C@@H]2CC(=O)[C@]2(C)CCC[C@@H]12 (tested in a mixture with another compound) | 19.5 (inactive)
35 | CC(C)(CS)C(=O)N1CCC[C@@H]1C(=O)O | 8.75 (inactive)
